High-throughput results from PubChem BioAssay.
ALDH1A1 inh: ALDH1A1 (human) enzyme inhibition. P00352. Purified ALDH1A1, NADH fluorescence, propionaldehyde substrate. Potency, µM (top dose mostly 75.3 µM), without a hit: top-dose activity, negative = inhibition, usual class: inhibitors. 220,000 tested, 7.3% active. AID 1030; active = well fitted inhibition curve with a large enough effect, not every such curve was filed as active; inconclusive = small, poorly fitted or top-dose-only effect, or another doubt; inactive = no such curve, though single readings can be large or run the other way;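 also: plate controls were no enzyme wells and a reference inhibitor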
Sfp PPTase inh: blocks B. subtilis Sfp PPTase activity. Q9F4F7. Biochemical Sfp PPTase activity, qHTS. Potency, µM, inactives show largest response in the series, negative = inhibition, hits mostly inhibitors. 310,000 tested, 3.5% active. AID 1490;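 also: the enzyme is Sfp with the accession as filed and its product quenches rhodamine fluorescence; 0% = enzyme reaction without inhibitor and -100% = no enzyme wells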
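Buffer: 50 mM Hepes-Na pH 7.6, 10 mM MgCl2, 0.01% Nonidet P-40, 0.01% BSA. Enzyme 15 nM, pre-exposed to compound 15 min; substrates then added and fluorescence change tracked over 30 min.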
Gal4-VP16 FLuc: Gal4-VP16 reporter inhibition counter-screen. AID 2546. Drosophila S2 Gal4-VP16 UAS-luciferase, luminescence, 20 h. 310,000 tested, 3.5% active. Potency, µM (series often up to 53.6 µM), for the others: top-dose activity, negative = inhibition, usual class: inhibitors;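 also: Gal4-VP16 expression switched on by copper sulfate through the metallothionein promoter; nearly all actives have a fitted effect of over 50% in size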
PLK1 PBD inh: inhibitors of human PLK1 polo-box domain binding | Potency, µM, for inactives: max response, negative = inhibition, actives largely listed as inhibitors | Plk1 PBD binding of FITC phosphopeptide, fluorescence polarization | AID 720504 | P53350 | 360,000 tested, 2.8% active; also: series mostly up to about 57 µM; nearly all actives have a fitted effect of over 65% in size
Target sequence (P53350 whole entry, looked up, the tested form may be a part): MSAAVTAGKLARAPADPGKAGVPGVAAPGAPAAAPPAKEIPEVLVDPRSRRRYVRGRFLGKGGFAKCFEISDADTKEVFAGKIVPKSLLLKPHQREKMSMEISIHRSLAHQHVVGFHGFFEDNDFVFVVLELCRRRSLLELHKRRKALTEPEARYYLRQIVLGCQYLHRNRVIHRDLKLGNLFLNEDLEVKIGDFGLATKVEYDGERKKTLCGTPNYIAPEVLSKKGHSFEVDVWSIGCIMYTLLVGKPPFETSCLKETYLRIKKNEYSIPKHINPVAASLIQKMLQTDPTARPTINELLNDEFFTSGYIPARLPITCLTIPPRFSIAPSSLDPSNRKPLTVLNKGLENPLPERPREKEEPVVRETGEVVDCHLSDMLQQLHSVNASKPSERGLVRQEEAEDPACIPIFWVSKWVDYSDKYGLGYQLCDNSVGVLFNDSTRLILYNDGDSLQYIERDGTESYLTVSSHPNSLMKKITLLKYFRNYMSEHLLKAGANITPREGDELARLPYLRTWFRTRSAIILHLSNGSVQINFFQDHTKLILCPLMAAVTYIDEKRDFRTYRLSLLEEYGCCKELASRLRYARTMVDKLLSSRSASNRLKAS
RORgamma inh: inhibitors of mouse ROR gamma transcriptional activity. AID 2551. Potency, µM (highest dose often 53.6 µM), for inactives: at the top dose activity change, negative = inhibition, hits mostly inhibitors. Drosophila S2 Gal4-RORgamma UAS-luciferase reporter, 20 h. 310,000 tested, 5.4% active; also: nearly all actives have a fitted effect of over 60% in size
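Drosophila Schneider cells stably carrying a metallothionein-driven Gal4 DBD–ROR gamma fusion and a UAS-Photinus luciferase reporter were exposed to compound for 1 hr, then induced with copper sulfate (700 uM final) for 20 hr at ambient temperature before luminescence reading.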
* = called active by the depositor; ? = inconclusive; / = no result given; [ ] = remark or other dose. Compounds with a hit are over-represented: about 12% of the library has one in this group of screens. Unless noted, calls follow the shape of the dose curve; as a rule, active = well fitted curve in the direction sought with a large enough effect; inconclusive = small, poorly fitted or top-dose-only effect, or another doubt; inactive = no such curve, though single readings can be large; an effect the other way counts as inactive or inconclusive. Unless noted, % is scaled to controls: 0 for no effect and ±100 for the full control effect; potency is read from the fitted curve at half-maximal effect.

SMILES | ALDH1A1 inh | Sfp PPTase inh | Gal4-VP16 FLuc | PLK1 PBD inh | RORgamma inh
CC1(C)CC(=O)C2=C(C1)O[C@@]1(c3ccsc3)Cc3cc(C#N)ccc3C2O1 | / | -2.0% | 3.1%[10 µM] | / | 1.9%[10 µM]
O=C(CCl)N1c2ccccc2SCC1c1ccccc1 (centres undefined) | / | -1.5% | 14.1µM* | 2.99µM* | 11.2µM*
O=c1c(-c2ccc(Cl)cc2)nc2cnc(Nc3ccccc3)nc2n1C[C@H]1CCCO1 | ? | 18.2% | -3.4% | / | -2.9%
NC(=O)c1cc(S(=O)(=O)NCCCc2ccccc2)cs1 | / | 10.9% | ? | 26.7µM* | 2.6%
O=C(Nc1ncccc1O)c1ccc(S(=O)(=O)Nc2ccccc2)cc1 | / | / | / | -4.8% | /
COCc1cc(Sc2ccc(Cl)cc2)nc(C)n1 | 7.4% | 17.3% | -4.7%[10 µM] | 0.4% | 0.0%
CC1=C(C(=O)Nc2ccccn2)C(c2ccc(Cl)cc2Cl)NC(=S)N1 (centres undefined) | 2.51µM* | 25.1% | -1.4% | -9.2% | -42.1%
C[C@@H]1C(SC2Cn3cnc[n+]3C2)=C(C(=O)[O-])N2C(=O)[C@H]([C@@H](C)O)[C@@H]12 (some centres undefined) | / | 23.7% | -6.7% | / | 12.4%[10 µM]
COc1cc(NC(=O)c2ccccc2)c(OC)cc1NC(=O)CSc1[nH]c(=O)cc(C)c1C#N | / | -6.9% | -13.5% | -4.7% | ?
Cc1[nH]c2ccccc2c1CCN(Cc1cccs1)C(=S)Nc1ccccc1 | ? | 42.2% | -1.9% | -3.7% | 5.62µM*
COc1cc(CN2CCc3ccccc3C2)cc([N+](=O)[O-])c1O | / | ? | -4.7% | 0.1% | -9.2%
Cc1ccccc1-c1ocnc1C(=O)Nc1ccccc1NC(=O)c1ccccn1 | / | ? | 7.08µM* | 2.1% | 2.24µM*
COc1cccc(N2CCN(C(=S)Nc3cc(C)cc(C)c3)CC2)c1 | 3.8% | 15.2% | -2.0% | -1.5% | 3.98µM*
Cc1ccc(/C=C/C(=O)N2CCN(Cc3ccccc3)CC2)o1 | 8.91µM* | -101.3% | ? | -16.0% | -35.7%
Oc1cccc2ccc(/C=C/c3cccs3)nc12 | 5.2% | ? | ? | -1.5% | 12.6µM*
CCCn1c(SCN2C(=O)c3ccccc3C2=O)nc2cc(Cl)ccc2c1=O | 0.6% | 8.0% | ? | -6.9% | 10µM*
S=C1NCCNC(=S)NCCOCCOCCN1 | 1.2% | 27.1% | 3.9%[10 µM] | 26.7µM* | -6.8%
N#Cc1c(/N=C/c2cc3ccccc3s2)sc2c1CCC2 | 25.1µM* | -28.3% | 3.0% | -20.9% | 27.5%
O=C1/C(=C/c2ccccc2Cl)SC(=S)N1CCCC(=O)N(CCO)c1ccccc1 | / | -22.4% | ? | -0.5% | 2.24µM*
Cn1cccc1C(=O)N1CCC2(CCN(Cc3ccncc3)CC2)CC1 | 11.8% | 18.8% | -2.4% | / | -4.8%
O=C(CSc1nncn1-c1ccccn1)Nc1cccc(Cl)c1 | ? | 0.0% | -10.8% | -13.6% | 7.9%
Cc1nn(CC(=O)NCc2ccccc2)c(=O)c2cccn12 | / | 16.9% | 1.1% | 2.0% | -1.0%
COc1ccc(N=c2ssnc2Cl)cc1 | 1.78µM* | 8.91µM* | ? | 1.68µM* | ?
COc1ccc(OCC(=O)NC(=S)NNC(=O)COc2ccc(Br)cc2Cl)cc1 | 11.2µM* | 22.4µM* | 3.1%[10 µM] | 23.8µM* | 10µM*
CSc1ccc(CN2CCC2(C)C(=O)NCc2ccc3c(c2)OCO3)cc1 (centres undefined) | / | / | / | 5.3% | /
SMILES | ALDH1A1 inh | Sfp PPTase inh | Gal4-VP16 FLuc | PLK1 PBD inh | RORgamma inh
Cc1ccc(S(=O)(=O)N2CCN(CCC#N)CC2)cc1 | -12.7% | 79.4µM* | 9.1% | -0.2% | 2.5%
COC(=O)c1ccc(CSc2nc3ccccc3c(=O)n2-c2ccccc2)o1 | 25.1µM* | -8.9% | 15.5% | -10.1% | -22.1%
O=C(N/N=C/c1c(O)n(Cc2ccccc2)c(=O)c2ccccc12)c1cccnc1 | 10µM* | -14.2% | -1.1% | 12.8% | 11.2µM*
O=[N+]([O-])CC(c1ccccc1)c1c[nH]c2ccccc12 (centres undefined) | / | / | / | -6.7% | /
COC(=O)c1ccc(C(NC(=O)OCc2ccccc2)/C(I)=C/[C@@H](C)C(=O)NCc2ccncc2)cc1 (some centres undefined) | -10.8% | ? | 3.8% | / | ?
COc1ccc(N2C(=O)CC(N3CCN(c4cccc(Cl)c4)CC3)C2=O)cc1 (centres undefined) | / | 5.0% | -4.5% | -18.8% | 5.7%
S=c1nc(Cc2ccc(Cl)cc2)[nH]c2ccccc12 | -0.2% | 14.7% | 11.2µM* | -20.3% | 1.78µM*
CN(C)c1ccc(/C=N/n2cnn(Cc3ccccc3Cl)c2=S)cc1 | ? | -23.4% | ? | ? | ?
COc1ccc(Cl)cc1C(=O)NNC(=S)NC(=O)c1cc(-c2ccccc2)nc2ccccc12 | 31.6µM* | -8.5% | ? | -11.3% | 14.0%
NS(=O)(=O)c1ccc(NC(=O)Nc2ccccc2F)cc1 | 3.3%[13.5 µM] | / | / | / | /
O=C(CN1C(=O)C2C3C=CC(C3)C2C1=O)NCc1ccccc1 (centres undefined) | 1.5% | 15.8% | -0.6% | -0.6% | 16.1%
Clc1ccc(-n2c(SC/C=C/c3ccccc3)nnc2-c2cccnc2)cc1 | ? | -24.0% | ? | -7.5% | 2.5%
COc1cccc(NC(=S)NCc2cccnc2)c1 | -6.2% | 12.3% | -3.2% | -6.3% | 18.7%
Cc1cccc2cc(CN(Cc3cccs3)Cc3nnnn3Cc3ccccc3)c(=O)[nH]c12 | 2.82µM* | 0.1% | 4.0% | -2.7% | 34.6%
Cc1ccc2[nH]c3c(c2c1)CN(C(=O)CN1CCCc2ccccc21)CC3 | 2.82µM* | -2.7% | 6.2% | -12.8% | 20.8%[10 µM]
COc1cc(NC(=S)N2CCN(Cc3ccccc3)CC2)cc(OC)c1 | -2.4% | 8.8% | ? | -6.0% | ?
N#CCCN(C(=O)CSc1nc2nc(-c3cccs3)cc(C(F)(F)F)c2c(=O)[nH]1)c1ccccc1 | ? | -10.0% | -3.5% | -25.5% | -27.2%
CCOC(=O)Nc1nc(-c2ccccc2)c(C(=O)c2ccccc2)s1 | ? | 14.6% | -22.4% | -2.3% | 12.6µM*
